For some assays here: Measured potencies and affinities stand elsewhere.
How the values were obtained:
Set-up in all cases: scale not given: direction of the effect not stated beside the values
[1] = biological target: Protein translocase subunit SecA (Escherichia coli (strain K12)) (UniProt P10408); assay: Assay to Identify E. coli SecA ATPase Inhibitors; type: functional; details: 30 µM
[2] = biological target: T1, Ubiquitin-activating enzyme e1, putative (Leishmania donovani (strain BPK282A1)) (UniProt E9BSI1); assay: Leishmania donovani Ubiquitin Activating Enzyme (LdE1); type: functional; details: 30 µM
T1 sequence (whole entry): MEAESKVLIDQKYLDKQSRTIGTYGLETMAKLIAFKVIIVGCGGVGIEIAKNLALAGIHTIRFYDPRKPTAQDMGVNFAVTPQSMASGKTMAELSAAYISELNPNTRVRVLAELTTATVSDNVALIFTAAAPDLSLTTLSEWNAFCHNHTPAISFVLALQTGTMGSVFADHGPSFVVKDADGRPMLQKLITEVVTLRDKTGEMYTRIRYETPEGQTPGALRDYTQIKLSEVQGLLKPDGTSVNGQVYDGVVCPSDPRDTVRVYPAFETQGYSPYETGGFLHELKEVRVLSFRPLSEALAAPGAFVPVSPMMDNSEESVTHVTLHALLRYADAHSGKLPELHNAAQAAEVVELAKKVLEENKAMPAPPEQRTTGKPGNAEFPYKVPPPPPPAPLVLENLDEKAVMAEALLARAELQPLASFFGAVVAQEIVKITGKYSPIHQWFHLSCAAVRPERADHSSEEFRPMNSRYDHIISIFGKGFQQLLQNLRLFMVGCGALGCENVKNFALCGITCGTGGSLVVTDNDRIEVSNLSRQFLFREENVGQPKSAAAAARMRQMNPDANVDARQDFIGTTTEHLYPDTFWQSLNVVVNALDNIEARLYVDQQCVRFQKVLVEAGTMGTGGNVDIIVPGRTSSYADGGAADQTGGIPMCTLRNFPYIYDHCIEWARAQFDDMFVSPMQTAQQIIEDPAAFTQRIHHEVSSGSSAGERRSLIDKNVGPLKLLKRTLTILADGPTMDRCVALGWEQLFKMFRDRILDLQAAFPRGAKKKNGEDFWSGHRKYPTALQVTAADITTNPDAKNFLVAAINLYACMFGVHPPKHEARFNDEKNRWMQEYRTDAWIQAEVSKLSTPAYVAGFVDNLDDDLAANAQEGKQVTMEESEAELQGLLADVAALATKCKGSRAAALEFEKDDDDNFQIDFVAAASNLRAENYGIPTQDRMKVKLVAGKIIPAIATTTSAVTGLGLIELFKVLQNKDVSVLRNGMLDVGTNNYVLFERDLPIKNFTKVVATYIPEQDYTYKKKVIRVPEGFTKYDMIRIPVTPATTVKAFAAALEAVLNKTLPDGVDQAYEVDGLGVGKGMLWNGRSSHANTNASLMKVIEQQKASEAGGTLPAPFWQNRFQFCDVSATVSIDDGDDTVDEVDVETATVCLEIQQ

[3] = biological target: AMP-activated protein kinase, AMPK (Homo sapiens) (UniProt P54646+O43741+P54619+Q9UGJ0+Q9Y478+Q13131+Q9UGI9); assay: AMP-dependent Kinase enzyme assay. An in vitro enzyme assay that detects ADP turnover that is directly proportional to AMPK activity. This uses naive AMPK that is activated during the assay with MK-8722; type: functional; details: 30 µM
[4] = biological target: Sialic acid-binding Ig-like lectin 9 (Homo sapiens) (UniProt Q9Y336); assay: Hs-Siglec9 ALPHAscreen SOP 20170721; details: 10 µM
Trypanosoma cruzi = assay: Trypanosoma cruzi phosphomannomutase and mannose-1-phosphate guanylyltransferase assay; type: functional; details: 10 µM
[5] = biological target: T2, Arginase-2, mitochondrial (Homo sapiens) (UniProt P78540); assay: in vitro enzyme assay to detect the production of urea directly proportional to the activity of Arginase II; type: functional; details: 33.3 µM; note: in the data most compounds retested in dose-response had high values
T2 sequence (whole entry): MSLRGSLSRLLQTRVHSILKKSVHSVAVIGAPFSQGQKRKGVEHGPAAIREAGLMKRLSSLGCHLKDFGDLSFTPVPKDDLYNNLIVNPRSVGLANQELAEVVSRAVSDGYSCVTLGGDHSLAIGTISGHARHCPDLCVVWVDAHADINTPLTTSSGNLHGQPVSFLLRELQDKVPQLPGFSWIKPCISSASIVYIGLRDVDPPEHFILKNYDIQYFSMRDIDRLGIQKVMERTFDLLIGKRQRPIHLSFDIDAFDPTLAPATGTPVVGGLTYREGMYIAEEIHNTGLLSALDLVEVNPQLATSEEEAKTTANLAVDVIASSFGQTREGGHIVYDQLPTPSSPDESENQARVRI

[6] = biological target: T3, Proteasome subunit beta (Trypanosoma cruzi) (UniProt O96673); assay: Trypanosoma cruzi proteasome chymotrypsin-like activity (TcProtChymo) assay.; note: in the data most compounds retested in dose-response had high values; type: functional; details: 9.37 µM
T3 sequence (whole entry): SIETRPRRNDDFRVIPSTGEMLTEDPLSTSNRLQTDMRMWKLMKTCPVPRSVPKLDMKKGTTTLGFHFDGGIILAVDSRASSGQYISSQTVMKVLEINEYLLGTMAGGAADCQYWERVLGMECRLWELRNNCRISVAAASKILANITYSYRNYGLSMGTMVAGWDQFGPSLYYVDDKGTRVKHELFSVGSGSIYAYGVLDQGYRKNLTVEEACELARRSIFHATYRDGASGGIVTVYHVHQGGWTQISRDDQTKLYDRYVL

Homo sapiens = species on record: Homo sapiens; assay: To identify inhibition of the IFN signalling (Jak-Stat) pathway via expression of an eGFP reporter gene under the control of an IFN-stimulated response element (ISRE) containing MxA promoter.; type: functional; details: 30 µM
[7] = biological target: T4, Tyrosyl-tRNA synthetase, putative (Trypanosoma cruzi (strain CL Brener)) (UniProt Q4DSP6); assay: Trypanosoma cruzi tyrosyl tRNA synthetase (TcYRS) _High Tyrosine SOP; type: functional; details: 30 µM; note: in the data most compounds retested in dose-response had high values
T4 sequence (whole entry): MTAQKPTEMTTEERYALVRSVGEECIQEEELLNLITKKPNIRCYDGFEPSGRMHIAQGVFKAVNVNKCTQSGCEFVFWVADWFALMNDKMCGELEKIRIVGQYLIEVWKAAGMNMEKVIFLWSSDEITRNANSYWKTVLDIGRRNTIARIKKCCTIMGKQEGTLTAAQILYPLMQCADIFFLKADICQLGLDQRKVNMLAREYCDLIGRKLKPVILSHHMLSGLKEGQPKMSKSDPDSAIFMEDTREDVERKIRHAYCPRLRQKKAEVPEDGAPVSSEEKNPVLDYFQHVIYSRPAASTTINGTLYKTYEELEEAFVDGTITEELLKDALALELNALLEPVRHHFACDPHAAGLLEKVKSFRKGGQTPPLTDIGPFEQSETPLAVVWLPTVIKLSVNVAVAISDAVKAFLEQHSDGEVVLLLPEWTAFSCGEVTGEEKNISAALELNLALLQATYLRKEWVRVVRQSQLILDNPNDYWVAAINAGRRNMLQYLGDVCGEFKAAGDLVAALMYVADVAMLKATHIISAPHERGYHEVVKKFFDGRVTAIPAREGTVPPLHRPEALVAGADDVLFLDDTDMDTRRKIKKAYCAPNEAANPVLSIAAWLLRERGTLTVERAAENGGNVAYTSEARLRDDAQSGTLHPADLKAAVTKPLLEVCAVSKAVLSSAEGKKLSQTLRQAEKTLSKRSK

[8] = biological target: T4, Tyrosyl-tRNA synthetase, putative (Trypanosoma cruzi (strain CL Brener)); assay: Trypanosoma cruzi tyrosyl tRNA synthetase (TcYRS) SOP; type: functional; details: 30 µM
[9] = biological target: Chromo domain-containing protein 1 (Saccharomyces cerevisiae (strain ATCC 204508 / S288c) (Baker's yeast)) (UniProt P32657); assay: ScCHD-1 Enzyme Inhibition Assay; type: functional; details: 30 µM; note: in the data most compounds retested in dose-response had high values
Chain of Chromo domain-containing protein 1 (Saccharomyces cerevisiae (strain ATCC 204508 / S288c) (Baker's yeast)) (P32657 whole entry, the tested form may be a part): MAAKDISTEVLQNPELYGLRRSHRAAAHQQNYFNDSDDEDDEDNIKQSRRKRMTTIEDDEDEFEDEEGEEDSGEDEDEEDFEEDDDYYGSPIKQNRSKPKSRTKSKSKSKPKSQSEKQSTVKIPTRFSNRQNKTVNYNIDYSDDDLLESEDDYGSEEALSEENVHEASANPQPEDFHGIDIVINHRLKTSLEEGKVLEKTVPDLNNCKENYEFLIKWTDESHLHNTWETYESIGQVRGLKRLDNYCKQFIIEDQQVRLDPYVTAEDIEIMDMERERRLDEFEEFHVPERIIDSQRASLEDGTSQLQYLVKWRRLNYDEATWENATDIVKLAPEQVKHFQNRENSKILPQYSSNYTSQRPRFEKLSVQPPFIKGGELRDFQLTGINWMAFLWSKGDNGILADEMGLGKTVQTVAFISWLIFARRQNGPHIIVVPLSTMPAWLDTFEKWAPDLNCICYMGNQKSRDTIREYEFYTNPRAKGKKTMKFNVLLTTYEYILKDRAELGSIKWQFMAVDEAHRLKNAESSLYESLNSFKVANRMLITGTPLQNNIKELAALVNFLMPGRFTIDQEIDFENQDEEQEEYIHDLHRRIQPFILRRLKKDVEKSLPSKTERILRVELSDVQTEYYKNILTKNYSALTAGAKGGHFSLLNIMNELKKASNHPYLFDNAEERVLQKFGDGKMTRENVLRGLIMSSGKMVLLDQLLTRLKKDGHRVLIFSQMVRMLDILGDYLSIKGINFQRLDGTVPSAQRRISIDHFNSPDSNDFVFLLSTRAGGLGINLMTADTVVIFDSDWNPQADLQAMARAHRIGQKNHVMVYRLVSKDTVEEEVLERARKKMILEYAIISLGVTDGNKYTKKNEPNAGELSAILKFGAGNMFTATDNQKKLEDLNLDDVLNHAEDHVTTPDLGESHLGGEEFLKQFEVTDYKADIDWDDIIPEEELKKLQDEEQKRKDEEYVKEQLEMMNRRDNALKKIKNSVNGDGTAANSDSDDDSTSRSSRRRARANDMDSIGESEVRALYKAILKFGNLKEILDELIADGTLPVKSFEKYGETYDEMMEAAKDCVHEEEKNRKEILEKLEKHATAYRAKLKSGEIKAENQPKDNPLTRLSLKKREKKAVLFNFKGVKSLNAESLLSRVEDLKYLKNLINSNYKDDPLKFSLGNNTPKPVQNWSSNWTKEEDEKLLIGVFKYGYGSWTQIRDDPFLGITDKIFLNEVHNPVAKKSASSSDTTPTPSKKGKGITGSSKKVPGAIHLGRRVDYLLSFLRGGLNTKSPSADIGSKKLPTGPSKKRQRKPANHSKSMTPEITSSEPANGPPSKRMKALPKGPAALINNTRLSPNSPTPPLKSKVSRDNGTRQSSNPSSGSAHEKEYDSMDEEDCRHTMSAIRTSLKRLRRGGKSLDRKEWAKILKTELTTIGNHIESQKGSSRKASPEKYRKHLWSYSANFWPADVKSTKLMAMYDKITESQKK

Chain of Sialic acid-binding Ig-like lectin 9 (Homo sapiens) (Q9Y336 whole entry): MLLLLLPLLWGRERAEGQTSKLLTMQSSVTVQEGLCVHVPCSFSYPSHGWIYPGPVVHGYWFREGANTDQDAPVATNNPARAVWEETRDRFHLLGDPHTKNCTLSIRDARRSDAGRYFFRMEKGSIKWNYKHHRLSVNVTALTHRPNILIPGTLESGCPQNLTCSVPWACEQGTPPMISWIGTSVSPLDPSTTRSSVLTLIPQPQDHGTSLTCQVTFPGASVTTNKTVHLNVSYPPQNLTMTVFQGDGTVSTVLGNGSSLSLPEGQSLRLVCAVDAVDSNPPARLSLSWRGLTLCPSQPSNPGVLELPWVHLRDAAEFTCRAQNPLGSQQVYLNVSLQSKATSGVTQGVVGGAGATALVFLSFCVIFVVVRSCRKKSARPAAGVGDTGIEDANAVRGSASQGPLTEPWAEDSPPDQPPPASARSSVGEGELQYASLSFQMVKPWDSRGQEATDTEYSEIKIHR
Chain of Protein translocase subunit SecA (Escherichia coli (strain K12)) (P10408 whole entry): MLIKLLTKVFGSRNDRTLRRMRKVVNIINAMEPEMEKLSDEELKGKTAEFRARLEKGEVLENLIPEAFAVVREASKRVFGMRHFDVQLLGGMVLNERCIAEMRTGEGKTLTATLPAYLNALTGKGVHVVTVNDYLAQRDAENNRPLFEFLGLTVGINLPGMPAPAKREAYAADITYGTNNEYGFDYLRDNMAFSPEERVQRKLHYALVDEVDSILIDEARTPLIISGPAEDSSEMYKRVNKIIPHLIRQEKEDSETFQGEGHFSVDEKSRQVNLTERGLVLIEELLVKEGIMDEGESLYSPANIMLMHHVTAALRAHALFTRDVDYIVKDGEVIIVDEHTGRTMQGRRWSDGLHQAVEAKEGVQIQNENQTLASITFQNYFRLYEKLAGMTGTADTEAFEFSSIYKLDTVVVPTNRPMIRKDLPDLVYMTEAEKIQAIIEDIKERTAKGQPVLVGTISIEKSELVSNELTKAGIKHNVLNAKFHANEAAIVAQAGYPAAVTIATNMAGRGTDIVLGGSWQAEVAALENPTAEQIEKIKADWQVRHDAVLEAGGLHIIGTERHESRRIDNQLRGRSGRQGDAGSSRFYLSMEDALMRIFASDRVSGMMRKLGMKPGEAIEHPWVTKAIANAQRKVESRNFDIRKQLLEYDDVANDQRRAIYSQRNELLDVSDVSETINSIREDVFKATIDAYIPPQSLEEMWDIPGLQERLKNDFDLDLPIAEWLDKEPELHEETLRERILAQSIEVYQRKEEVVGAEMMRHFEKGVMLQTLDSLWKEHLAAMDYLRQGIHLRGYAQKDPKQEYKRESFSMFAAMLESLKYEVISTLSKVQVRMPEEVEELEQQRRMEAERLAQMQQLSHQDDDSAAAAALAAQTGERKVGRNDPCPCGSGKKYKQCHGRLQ

| SMILES | Percent Effect [1] [%] | Percent Effect [2] [%] | Percent Effect [3] [%] | Percent Effect [4] [%] | Percent Effect (Trypanosoma cruzi) [%] | Percent Effect [5] [%] | Percent Effect [6] [%] | Percent Effect (Homo sapiens) [%] | Percent Effect [7] [%] | Percent Effect [8] [%] | Percent Effect [9] [%] |
| --- | --- | --- | --- | --- | --- | --- | --- | --- | --- | --- | --- |
| COc1ccc(CNCC2CC2)cc1F | -3.45 | 0 | 3.06 | 6.66 | 1.56 | -1.67 | 3.47 | -5.14 | 4.95 | 3.66 | -2.56 |
| CCn1nc2c(cc1=O)CN(Cc1nc3ccccc3c(=O)[nH]1)CC2 | -5.88 | 5.48 | -24.8 | -1.63 | -1.57 | -1.36 | 18.3 | 10.3 | 6.45 | 10 | -4.67 |
| O=C(NCc1ccccc1CN1CCC(O)CC1)Nc1ccncc1 | 5.78 | 10.8 | -5.37 | 6.21 | -5.21 | 0 | 16.2 | 28 | 6.88 | 14.6 | -3.29 |
| CCOc1cc(C(=O)N2CCCC(c3cc(C(N)=O)[nH]n3)C2)ccn1 (configuration not stated) | -4.21 | 10.5 | 5.83 | -2.38 | 7.94 | 0 | 5.5 | -0.364 | 3.45 | 16.1 | -0.329 |
| CCN(Cc1ccco1)C(=O)NCc1nnc2n1CCC2 | -1.4 | 10.8 | -2.71 | 1.38 | -1.35 | 3.81 | 20.5 | 0.671 | 6.88 | 14.6 | -1.97 |
| Cc1nn(C)c(C)c1CC(=O)N1CCC(Nc2cccnn2)CC1 | -5.77 | -13.2 | -1.31 | -4.49 | 9.59 | -1.92 | 5.85 | 9.42 | 5.39 | 9.76 | -11.7 |
| OCCOc1nc(-c2ccccc2Cl)no1 | -1.86 | 11 | -5.12 | 4.94 | 4.9 | 18.6 | 20.4 | 24.7 | 6.45 | 20 | -5.57 |
| CCOCCN1CCN(Cc2nc(C3CC3)no2)CC1CC (configuration not stated) | -6.05 | 5.48 | 6.32 | 25.2 | 10.4 | 0.909 | 9.41 | 2.26 | 3.23 | 7.5 | -5.89 |
| Cc1csc(NC(=O)CN2CCC(c3ccnn3CCO)CC2)n1 | -4.67 | 25.3 | -7.88 | -3.79 | 4.06 | 0 | 9.42 | 47.6 | 8.37 | 26.6 | -7.33 |
| NC(=O)C1CCN(Cn2nc(-c3ccccc3)oc2=O)CC1 | -1.26 | 15.6 | 6.06 | 6.43 | 1.08 | -56.5 | 20.3 | 2.82 | 4.3 | 16.1 | -5.92 |
| O=C(NC1(c2nnn(Cc3ccncc3)n2)CCCC1)c1ccccc1 | -6.65 | 2.67 | -7.02 | 6.6 | 1.85 | 0.521 | -25.6 | -24.1 | 7.1 | 16.1 | -2.08 |
| Cc1nn(CCO)c(C)c1CNC1CCc2c(Cl)cccc21 (configuration not stated) | -3.63 | 8 | -5.26 | 16.9 | 8.67 | 46.9 | 0.174 | 8.33 | 1.64 | 8.64 | -14.3 |
| COCCc1noc(CNC2CCc3nc(C(C)C)nn3C2)n1 (configuration not stated) | -1.47 | 2.6 | 8.06 | -4.34 | -1.27 | -2.74 | 6.39 | 17.2 | 0.952 | 0 | -13.7 |
| Cn1cc(-c2nc(CN3CCN(CCO)CC3)cs2)cn1 | 0.128 | 15.8 | 4.54 | -2.39 | -0.376 | -1.53 | 21.9 | 17 | 9.31 | 19.5 | -10.9 |
| O=C(Cn1nc(-c2ccc(F)cc2)oc1=O)Nc1ccccc1 | 0.224 | 21.1 | -0.861 | -9.34 | 3.01 | -2.3 | 21.6 | 7.21 | 6.37 | 21.9 | -11.6 |
| CC(C)N1CC(C(=O)NCCOc2ccc3c(c2)OCO3)CC1=O (configuration not stated) | 0.716 | 21.1 | -0.48 | -5.15 | 3.64 | 2.16 | 12.1 | 4.59 | 8.37 | 23.5 | -9.09 |
| O=C(CCOc1ccccc1)N1CCC(Nc2cccnn2)CC1 | -6.73 | 13.2 | -7.1 | 16.8 | 2.15 | -0.719 | 5.5 | 8.93 | 6.4 | 18.5 | -5.39 |
| O=C(CCN1CCCC1=O)NCc1cccnc1Oc1ccccc1 | -6.95 | -8.22 | 0.461 | 2.58 | 0.595 | -1.2 | 4.88 | -2.67 | 1.04 | 6.17 | -1.4 |
| COC(=O)c1ccc(N2CCN(C(=O)c3cc(C)on3)C(C)C2)cc1 (configuration not stated) | -1.64 | 12.7 | 13.9 | 10.2 | -3.87 | 0.76 | 9.42 | 7.47 | -2.46 | 3.8 | -6.13 |
| Cc1csc(C2CCCN(C(=O)c3cc(Cl)c[nH]3)C2)n1 (configuration not stated) | -4.24 | 5.41 | -0.992 | 9.99 | -5 | -2 | 3.96 | 19 | 14.3 | 13.6 | -2.75 |
| O=C(c1ccsc1)N1CCCC(c2cc(C(F)(F)F)[nH]n2)C1 (configuration not stated) | -8.76 | 5.26 | 10.2 | -0.389 | -4.39 | 0.719 | -2.12 | 24.2 | 0.493 | 3.7 | 7.08 |
| Cc1nc(CN2CCc3ncnc(C)c3CC2)cs1 | -4.35 | 0 | 0.161 | 1.66 | 4.99 | 3.5 | 10.3 | -27.4 | 2.16 | 7.69 | 4.23 |
